Experiment [1] can be described thus: ACEA_ER_80hr: ACEA Biosciences xCELLigence Real-Time Cell Analysis on Estrogen Receptor Agonism for Proliferation (AID 2282667; active = hit-call score of the fitted dose curve at least 0.9, where 1 is the maximum). As to conditions: T47D proliferation, impedance (xCELLigence), 80 h. The method, boiled down: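 Real-time electrical impedance tracked growth of the human breast line T47D, with the 80 h post-dosing value used. Dosing spanned eight 1:4 steps down from a 100 uM final top concentration, run in duplicate.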

Experiment [2] is described as follows: ATG_CRE_CIS: Attagene CIS-FACTORIAL HepG2 Assay for human cAMP Responsive Element (CRE) binding protein 3 (AID 2282926). To be noted: HepG2 CRE cis-reporter, Attagene multiplexed mRNA; actives raise or lower the signal. A digest of the protocol:
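Assay format: transient reporter transfection of HepG2, 24 h treatment, total RNA isolation with DNase I step. Reporter abundance read by fluorescence after PCR and capillary separation; DMSO-normalised gain or loss fitting.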

The target in experiment [3] is CCAAT/enhancer-binding protein beta (Homo sapiens) (UniProt P17676). Kind of experiment: ATG_C_EBP_CIS: Attagene CIS-FACTORIAL HepG2 Assay for human CCAAT/Enhancer Binding Protein (C/EBP) beta (AID 2282927). To be noted: HepG2 Attagene cis-factorial transcription factor reporter; actives raise or lower the signal. The method, boiled down: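 HepG2 transiently transfected with multiplexed reporter units under cis-regulatory promoters reporting endogenous C/EBPb activity. After 24 h exposure, reporter mRNA assayed by RT-PCR, fluorescent labelling, HpaI digestion and capillary electrophoresis; bidirectional fitting versus DMSO.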

A short description of experiment [4]: ATG_CMV_CIS: Attagene CIS-FACTORIAL HepG2 Assay for human CMV (Internal Marker) (AID 2282928).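 Also: endpoint acts as a background internal control marker rather than a target.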 To be noted: HepG2 CMV promoter reporter, transcription factor profiling; actives raise or lower the signal. The method, boiled down: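 Reporter transcripts from transfected HepG2 cells are isolated after 24 h of chemical dosing, reverse-transcribed and amplified. Fragments labeled with 6-FAM are cut with HpaI and quantified by capillary electrophoresis; DMSO defines baseline.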

Experiment [5] is described as follows: ATG_DR4_LXR_CIS: Attagene CIS-FACTORIAL HepG2 Assay for human Liver X Receptor (LXR), DR4 submotif (AID 2282929). As to conditions: HepG2 Attagene DR4 cis-reporter, mRNA transcription; actives raise or lower the signal. A digest of the protocol: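 HepG2, transient MRTU transfection, cis-element (DR4) promoter; 24 h compound exposure; total RNA → oligo(dT) RT → PCR → 6-FAM primer extension → HpaI cut → CE. Gain/loss vs DMSO, bidirectional fit.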

The target in experiment [6] is Aryl hydrocarbon receptor (Homo sapiens) (UniProt P35869). Kind of experiment: ATG_Ahr_CIS: Attagene CIS-FACTORIAL HepG2 Assay for human Aryl Hydrocarbon Receptor (Ahr) (AID 2282930). To be noted: HepG2 AhR cis-factorial reporter transcription; actives raise or lower the signal. A digest of the protocol: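 HepG2 cells transiently transfected with cis-element-driven multiplexed reporter units; endogenous AhR activity read as reporter mRNA 24 h after dosing, via RT-PCR, 6-FAM labelling, HpaI digestion and capillary electrophoresis. Bidirectional fit relative to DMSO.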

Experiment [7] in a line: ATG_AP_1_CIS: Attagene CIS-FACTORIAL HepG2 Assay for human Activator Protein 1 (AP-1) (AID 2282931). As to conditions: HepG2 Attagene cis-factorial AP-1 reporter mRNA; actives raise or lower the signal. A digest of the protocol: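 Transient MRTU transfection of HepG2 → 24 h chemical treatment → RNA isolation, RT-PCR, 6-FAM labelling, HpaI digest → capillary electrophoresis. Fit: bidirectional, DMSO negative control.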

Experiment [8] can be described thus: ATG_AP_2_CIS: Attagene CIS-FACTORIAL HepG2 Assay for human Activator Protein 2 (AP-2) (AID 2282932). As to conditions: HepG2 AP-2 cis-reporter, Attagene transcription factor profiling; actives raise or lower the signal. The method, boiled down:
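Read-out: fluorescent reporter mRNA via RT-PCR and capillary electrophoresis, 24 h post-dose in transiently transfected HepG2. Endogenous factors drive cis-promoter reporters; gain or loss of signal fitted bidirectionally against DMSO.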

Experiment [9] in a line: ATG_BRE_CIS: Attagene CIS-FACTORIAL HepG2 Assay for human Bone Morphogenetic Protein (BMP) Response Element (BRE) (AID 2282933). To be noted: HepG2 BMP response element reporter, Attagene transcription factor profiling; actives raise or lower the signal. A digest of the protocol: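 Endogenous transcription factor activity read in transiently transfected HepG2 cells after 24 h chemical exposure. Bidirectional curve fitting against DMSO; readout is reporter transcript level by RT-PCR with capillary electrophoresis of labelled products.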

Experiment [10] deals with Retinoic acid receptor alpha (Homo sapiens) (UniProt P10276). The experiment in a line: ATG_DR5_RAR_CIS: Attagene CIS-FACTORIAL HepG2 Assay for human Retinoic Acid Receptor Alpha (RARE), DR5 submotif (AID 2282934). To be noted: HepG2 Attagene cis-factorial RARE DR5 reporter, mRNA; actives raise or lower the signal. The method, boiled down: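 HepG2 cells transiently transfected with multiplexed reporter units; DR5 cis-element drives reporter through endogenous transcription factors. After 24 h dosing, reporter mRNA quantified by RT-PCR, fluorescent labeling, HpaI digestion and capillary electrophoresis; bidirectional fitting versus DMSO.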

Experiment [11] deals with Transcription factor E2F1 (Homo sapiens) (UniProt Q01094). Kind of experiment: ATG_E2F_CIS: Attagene CIS-FACTORIAL HepG2 Assay for human E2F Transcription Factor 1 (AID 2282935). As to conditions: HepG2 Attagene cis-reporter, E2F reporter RNA transcripts; actives raise or lower the signal. A digest of the protocol:
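Transient MRTU transfection of HepG2; 24 h compound exposure; RNA → oligo(dT) RT → PCR → FAM label → HpaI cut → CE fluorescence. Gain/loss of signal fit against DMSO.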

Experiment [12] can be described thus: ATG_E_Box_CIS: Attagene CIS-FACTORIAL HepG2 Assay for human Enhancer Box (E-box) (AID 2282936). To be noted: HepG2 E-box cis-reporter transcription, actives raise or lower the signal. The method, boiled down:
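Transiently transfected HepG2, endogenous TF-driven reporters, 24 h dosing. Readout: RT-PCR plus capillary electrophoresis of fluorescent reporter fragments. Gain or loss of signal fitted bidirectionally against DMSO baseline.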

Experiment [13] is described as follows: ATG_M_61_CIS: Attagene CIS-FACTORIAL HepG2 Assay for M61 Transcription Factor (Internal Marker) (AID 2282937). As to conditions: HepG2 Attagene CIS-FACTORIAL M61 internal marker reporter; actives raise or lower the signal. A digest of the protocol:
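Human liver HepG2, transient MRTU transfection (cis promoter elements), 24 h compound. Total RNA → oligo(dT) RT → PCR → FAM label → HpaI → CE. Internal background marker; bidirectional fitting, DMSO = baseline.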

Experiment [14] can be described thus: ATG_EGR_CIS: Attagene CIS-FACTORIAL HepG2 Assay for human Early Growth Response 1 (EGR1) (AID 2282938). As to conditions: HepG2 Attagene CIS-FACTORIAL EGR reporter mRNA; actives raise or lower the signal. A digest of the protocol: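 Transient transfection of human HepG2 with multiple cis-regulated reporter units, chemical exposure 24 h, total RNA isolated. Reverse transcription, PCR, fluorescent labelling and capillary electrophoresis quantify reporter transcripts; activity fitted bidirectionally against DMSO.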

A short description of experiment [15]: ATG_M_19_CIS: Attagene CIS-FACTORIAL HepG2 Assay for M19 Transcription Factor (Internal Marker) (AID 2282939). As to conditions: HepG2 Attagene CIS-FACTORIAL M19 internal marker reporter; actives raise or lower the signal. The method, boiled down: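 Internal marker readout, fitted in both directions against DMSO, from HepG2 cells carrying transfected cis-element reporter constructs; RT-PCR and capillary electrophoresis of reporter mRNA after 24 h exposure.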

Experiment [16] can be described thus: ATG_ERE_CIS: Attagene CIS-FACTORIAL HepG2 Assay for Estrogen Response Element (ERE) (AID 2282940). To be noted: HepG2 ERE cis-reporter, Attagene RNA transcript; actives raise or lower the signal. A digest of the protocol: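 After 24 h compound treatment, RNA from transfected HepG2 cells was reverse-transcribed, reporter cDNA PCR-amplified, FAM-labelled, HpaI-cut and resolved by capillary electrophoresis. ERE-driven cis reporter transcripts reflect endogenous factors; gain or loss scored against DMSO.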

Experiment [17] can be described thus: ATG_Ets_CIS: Attagene CIS-FACTORIAL HepG2 Assay for human Erythroblast Transformation Specific (ETS) (AID 2282941). As to conditions: HepG2 ETS cis-reporter transcription, actives raise or lower the signal. A digest of the protocol:
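Bidirectional fit versus DMSO of reporter mRNA signal, detected by RT-PCR and capillary electrophoresis in HepG2 cells transiently transfected with cis-element reporters and dosed 24 h.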

Experiment [18] has as its target Hepatocyte nuclear factor 3-beta (Homo sapiens) (UniProt Q9Y261). The experiment in a line: ATG_FoxA2_CIS: Attagene CIS-FACTORIAL HepG2 Assay for human Forkhead box A2 (FOXA2) (AID 2282942). As to conditions: HepG2 cis-reporter transcription factor activity, 24 h; actives raise or lower the signal. A digest of the protocol:
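Transient MRTU transfection of HepG2 liver cells; 24 h treatment; total RNA → oligo(dT) RT → PCR → FAM primer extension → HpaI cut → CE. Bidirectional fit vs DMSO.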

Experiment [19] is described as follows: ATG_FoxO_CIS: Attagene CIS-FACTORIAL HepG2 Assay for human Forkhead box O (FoxO) (AID 2282943). To be noted: HepG2 Attagene cis-reporter, FoxO element, mRNA; actives raise or lower the signal. The method, boiled down: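 HepG2 cells transiently transfected with cis-element-driven reporter units report endogenous FoxO activity. After 24 h chemical exposure, reporter mRNA quantified by RT-PCR, fluorescent labeling, HpaI digestion and capillary electrophoresis; bidirectional fit versus DMSO.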

Experiment [20] can be described thus: ATG_GATA_CIS: Attagene CIS-FACTORIAL HepG2 Assay for human GATA Binding Protein (AID 2282944). As to conditions: HepG2 GATA cis-element reporter, Attagene multiplex mRNA; actives raise or lower the signal. A digest of the protocol: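 Reporter transcripts from a GATA cis-regulated unit, among multiplexed reporters in transfected HepG2 cells, were measured by RT-PCR with capillary electrophoresis after 24 h dosing. Induction or loss scored relative to DMSO.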

Inconclusive results are not listed. The source made the active and inactive calls. The calls were made as follows, unless noted: active = hit-call score of the fitted dose curve at least 0.9, where 1 is the maximum; inactive = score below 0.9.

CCAAT/enhancer-binding protein beta (Homo sapiens), sequence (P17676 whole entry, looked up): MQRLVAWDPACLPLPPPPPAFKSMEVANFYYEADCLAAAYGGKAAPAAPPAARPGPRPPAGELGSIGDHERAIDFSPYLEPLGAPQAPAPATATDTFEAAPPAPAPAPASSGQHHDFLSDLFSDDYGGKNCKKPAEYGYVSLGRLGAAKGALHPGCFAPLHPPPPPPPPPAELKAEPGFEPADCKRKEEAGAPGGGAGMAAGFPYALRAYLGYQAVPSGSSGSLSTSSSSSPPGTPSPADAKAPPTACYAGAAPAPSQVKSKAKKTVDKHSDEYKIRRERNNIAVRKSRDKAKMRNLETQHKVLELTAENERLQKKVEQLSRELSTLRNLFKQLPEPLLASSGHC
Retinoic acid receptor alpha (Homo sapiens), sequence (P10276 whole entry, looked up): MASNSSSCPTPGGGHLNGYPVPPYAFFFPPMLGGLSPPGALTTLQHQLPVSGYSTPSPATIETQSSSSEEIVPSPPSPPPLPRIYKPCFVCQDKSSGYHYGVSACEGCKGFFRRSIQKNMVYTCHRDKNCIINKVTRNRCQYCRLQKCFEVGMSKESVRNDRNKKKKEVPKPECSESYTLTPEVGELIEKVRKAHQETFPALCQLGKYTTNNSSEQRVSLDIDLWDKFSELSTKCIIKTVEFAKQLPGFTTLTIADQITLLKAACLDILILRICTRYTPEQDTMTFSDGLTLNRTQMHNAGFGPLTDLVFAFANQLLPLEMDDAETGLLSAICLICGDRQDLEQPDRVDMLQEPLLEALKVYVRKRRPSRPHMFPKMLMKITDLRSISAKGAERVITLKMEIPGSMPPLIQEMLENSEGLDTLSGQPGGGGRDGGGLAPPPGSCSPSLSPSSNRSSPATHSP
Aryl hydrocarbon receptor (Homo sapiens), sequence (P35869 whole entry, looked up): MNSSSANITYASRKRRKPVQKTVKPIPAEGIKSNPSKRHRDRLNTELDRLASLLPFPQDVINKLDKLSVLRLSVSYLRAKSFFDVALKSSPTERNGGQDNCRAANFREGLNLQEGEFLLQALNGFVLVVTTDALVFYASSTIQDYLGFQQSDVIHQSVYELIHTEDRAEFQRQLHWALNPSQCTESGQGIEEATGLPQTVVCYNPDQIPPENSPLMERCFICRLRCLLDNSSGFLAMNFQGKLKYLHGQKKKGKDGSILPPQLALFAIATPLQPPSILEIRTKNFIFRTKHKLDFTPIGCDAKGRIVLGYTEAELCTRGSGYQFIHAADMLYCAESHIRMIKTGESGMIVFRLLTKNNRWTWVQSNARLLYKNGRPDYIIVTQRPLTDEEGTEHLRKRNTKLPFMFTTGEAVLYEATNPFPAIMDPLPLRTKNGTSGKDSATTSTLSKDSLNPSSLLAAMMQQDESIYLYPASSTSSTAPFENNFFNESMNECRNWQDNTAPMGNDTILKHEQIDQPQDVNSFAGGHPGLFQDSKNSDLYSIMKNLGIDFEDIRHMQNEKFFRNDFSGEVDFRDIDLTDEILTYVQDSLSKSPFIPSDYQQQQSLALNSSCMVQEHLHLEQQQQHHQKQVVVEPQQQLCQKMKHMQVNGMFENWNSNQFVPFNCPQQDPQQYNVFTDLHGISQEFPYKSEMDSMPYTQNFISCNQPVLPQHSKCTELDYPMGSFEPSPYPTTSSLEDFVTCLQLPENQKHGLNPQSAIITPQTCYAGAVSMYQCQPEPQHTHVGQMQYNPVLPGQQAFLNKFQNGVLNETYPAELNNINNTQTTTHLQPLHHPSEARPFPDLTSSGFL
Hepatocyte nuclear factor 3-beta (Homo sapiens), sequence (Q9Y261 whole entry, looked up): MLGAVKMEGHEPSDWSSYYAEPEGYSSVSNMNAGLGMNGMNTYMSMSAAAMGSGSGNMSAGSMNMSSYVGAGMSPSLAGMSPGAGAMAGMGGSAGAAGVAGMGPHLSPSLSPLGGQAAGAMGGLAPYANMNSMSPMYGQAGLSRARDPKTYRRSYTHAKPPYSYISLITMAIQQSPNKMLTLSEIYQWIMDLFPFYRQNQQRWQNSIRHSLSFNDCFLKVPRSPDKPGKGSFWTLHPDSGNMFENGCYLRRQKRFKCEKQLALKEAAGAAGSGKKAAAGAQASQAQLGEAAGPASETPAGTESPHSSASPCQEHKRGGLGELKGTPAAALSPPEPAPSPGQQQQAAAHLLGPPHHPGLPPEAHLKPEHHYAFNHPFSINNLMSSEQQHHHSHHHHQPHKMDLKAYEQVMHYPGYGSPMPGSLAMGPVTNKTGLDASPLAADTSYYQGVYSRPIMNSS
Transcription factor E2F1 (Homo sapiens), sequence (Q01094 whole entry, looked up): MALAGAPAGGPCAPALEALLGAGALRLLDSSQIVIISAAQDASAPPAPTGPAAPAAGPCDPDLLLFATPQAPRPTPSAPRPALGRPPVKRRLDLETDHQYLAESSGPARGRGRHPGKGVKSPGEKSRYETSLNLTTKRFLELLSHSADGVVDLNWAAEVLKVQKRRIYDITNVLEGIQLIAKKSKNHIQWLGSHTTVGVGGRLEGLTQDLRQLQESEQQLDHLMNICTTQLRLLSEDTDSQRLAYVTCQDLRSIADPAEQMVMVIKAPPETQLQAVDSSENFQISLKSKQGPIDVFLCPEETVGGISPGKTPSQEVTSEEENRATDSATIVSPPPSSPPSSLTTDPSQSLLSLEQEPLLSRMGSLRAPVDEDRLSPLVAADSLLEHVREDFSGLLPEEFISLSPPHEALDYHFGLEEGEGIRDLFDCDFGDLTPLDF

Consider `CC(C)OC(=O)COc1ccc(Cl)cc1Cl`, for which the outcome in [1], in experiment [2], in experiment [3], in [4], in experiment [5] and in experiment [6] was inactive. Moreover, the result in experiment [7], in experiment [8], in [9], in [10], in experiment [11] and in experiment [12] was inactive. The result in experiment [13], in experiment [14], in experiment [15], in [16], in [17] and in [18] was inactive. Besides, the molecule was classed as inactive in [19] and in experiment [20].
For the molecule `CO[Si](CCCOCC1CO1)(OC)OC` (stereo not drawn), the call in experiment [1], in experiment [2], in [3], in experiment [4], in [6] and in experiment [7] was inactive. Also, the molecule was called inactive in experiment [8], in experiment [9], in [10], in [11], in experiment [12] and in experiment [13]. The call in experiment [14], in experiment [15], in experiment [16], in experiment [17], in experiment [18] and in experiment [19] was inactive. Besides, the call in experiment [20] was inactive.
In the case of `c1ccc(C[P+](c2ccccc2)(c2ccccc2)c2ccccc2)cc1`, the half-maximal activity concentration (AC50) (usually the concentration at which the activity in the assay is half-maximal) in experiment [1] is 0.132 µM (active); in experiment [9] it was 10.7 µM (active). Also, the result in experiment [2], in experiment [3], in experiment [4], in experiment [6], in experiment [7] and in [8] was inactive. For the same molecule, the call in experiment [10], in experiment [11], in experiment [12], in experiment [13], in experiment [14] and in [15] was inactive. Further, the outcome in experiment [16], in experiment [17], in experiment [18], in [19] and in experiment [20] was inactive.

Values taken from PubChem BioAssay (EPA / NIEHS).
